Compound activity as filed in PubChem BioAssay.
Sampled rows, rich in hits. Any-hit rate of the full collection: about 0.45%.
Mtb BioA inh = M. tuberculosis BioA enzyme inhibitors, primary screen, biochemical, plate reader, single point, HTS. 360,000 compounds, 0.096% hits. purified M. tuberculosis BioA enzyme. 7,8-diaminopelargonic acid synthase BioA (Mycobacterium tuberculosis). inhibition, % at 9.99 µM; in the data active means inhibition above about 40%
Y pestis TopoI = Yersinia pestis topoisomerase I inhibitors, primary screen, biochemical, cleavage product accumulation, plate reader, single point; Y. pestis Topo-I cleavage product accumulation; activity, % at 10 µM; 360,000 compounds, 0.064% hits; in the data active means activity above about 50%, passing the limit was not always enough
FadD28 FP inh = inhibitors of FadD28 bisubstrate probe binding, primary screen, biochemical, fluorescence polarization, single point; Mycobacterium tuberculosis FadD28 fatty-acid-AMP ligase; inhibition, % at 12.5 µM; 360,000 compounds, 0.22% hits; AID 588549, 2011; in the data active means inhibition above about 8.5%, passing the limit was not always enough
TcdB GH inh = TcdB glycohydrolase inhibitors, primary screen, biochemical, single point, plate reader. Toxin B (Clostridioides difficile), P18177. TcdB glycohydrolase enzymatic assay. inhibition, % at 9.99 µM. 350,000 compounds, 0.24% hits. AID 652162, 2013; in the data active means inhibition above about 10%
A number is an active result; n = inactive; x = no result shown; ! = not active in a repeat.

SMILES	Mtb BioA inh	Y pestis TopoI	FadD28 FP inh	TcdB GH inh
CCC(=O)N(C)C[C@H]1Oc2cc(C#CCN(C)C)ccc2S(=O)(=O)N([C@@H](C)CO)C[C@H]1C	n	x	x	n
O=C(Nc1ccc(O)cc1C(=O)O)c1ccc2c(c1)C(=O)N(Cc1ccco1)C2=O	n	n	n	x
CO[C@H]1CN(C)C(=O)c2ccc(NC(C)=O)cc2OC[C@H](C)N(C(=O)CC2CC2)C[C@@H]1C	x	x	x	n
CNC[C@@H]1Oc2ccc(NS(=O)(=O)c3cn(C)cn3)cc2CC(=O)N([C@@H](C)CO)C[C@@H]1C	n	x	x	n
C[C@H]1CN([C@@H](C)CO)S(=O)(=O)c2ccc(-c3ccncc3)cc2O[C@@H]1CN(C)C(=O)CN(C)C	n	x	x	n
CCC(=O)Nc1ccc2c(c1)OC[C@@H](C)N(CC1CCOCC1)C[C@@H](C)[C@@H](OC)CN(C)C2=O	n	x	x	n
O=C(CCN1C(=O)/C(=C/c2ccco2)SC1=S)Nc1ccc(C(=O)O)c(O)c1	n	n	11.4	n
COc1ccc(C2c3c(-c4ccccc4O)n[nH]c3C(=O)N2Cc2ccco2)cc1OC (configuration not stated)	x	n	n	n
C[C@@H]1CN([C@H](C)CO)C(=O)c2cc(-c3cccc(F)c3)cnc2O[C@H]1CN(C)Cc1ccccn1	n	x	x	n
CC(C)(C)c1ccc(OCCn2nc(C(=O)O)c3ccccc3c2=O)cc1	n	72	n	n
CN(C)CC(=O)N1CC2(C1)[C@@H](c1ccccc1)[C@@H](CO)N2Cc1cc(F)ccc1F	x	x	x	n
Cc1cccc(NC(=O)Cn2c(=O)oc3ccccc32)c1	n	n	34.6	x
CCCCCCCCCCCCCCCC(O)C(N)CO (configuration not stated)	n	n	49	n
CCN1CC(CNCc2cn(-c3ccc(OC)cc3)nc2-c2ccccc2Cl)CC1=O (configuration not stated)	x	n	n	11
CC(Oc1ccc(Cl)cc1Cl)C(=O)Nc1cccc(O)c1 (configuration not stated)	n	n	n	n
O=C(CCCN1C(=O)/C(=C/c2ccco2)SC1=S)Nc1ccccc1C(=O)O	x	n	45	n
O=C(Nc1ccccc1)/C(=C\c1ccncc1)NC(=O)c1ccccc1	n	n	n	x
CCOc1ccc(S(=O)(=O)NCc2ccccc2Cl)cc1C(N)=O	x	n	n	20
Cc1cc(C(=O)NNc2ccc(Cl)cc2)no1	n	n	n	x
CC(Oc1ccc(Cl)cc1Cl)C(=O)Nc1ccc(O)cc1 (configuration not stated)	x	n	n	14.5
C[C@H](CO)N1C[C@H](C)[C@@H](CN(C)C(=O)NC2CCCC2)Oc2ncc(C3=CCCC3)cc2C1=O	x	x	x	n
S=C(NCc1ccccc1)NCc1cccc(CNC(=S)NCc2ccccc2)c1	n	n	25	n
O=C(O)c1ccc2c(c1)C1C(Cl)C(Sc3ccccc3[N+](=O)[O-])CC1C(c1cccc([N+](=O)[O-])c1)N2 (configuration not stated)	n	n	43	x
Cc1noc(C)c1NC(=O)Nc1ccc2c(c1)C(=O)N([C@H](C)CO)C[C@H](C)[C@H](CN(C)C(=O)Nc1ccc3c(c1)OCO3)O2	n	x	x	n
CCOc1ccccc1N1CCN(C2=C(NS(=O)(=O)c3cccs3)C(=O)c3ccccc3C2=O)CC1	n	n	14	x
SMILES	Mtb BioA inh	Y pestis TopoI	FadD28 FP inh	TcdB GH inh
CCOc1ccc(Br)cc1C(=O)N/N=C/c1c[nH]c2ccccc12	n	n	n	n
O=c1c2ccccc2[nH]c(=S)n1-c1cccnc1	x	x	x	n
CN(c1ccccc1)S(=O)(=O)c1cccc(C(=O)NCCc2ccc(O)c(O)c2)c1	x	n	n	15.2
CCOC(=O)c1cc([N+](=O)[O-])sc1N	n	n	n	29
CCC(C)c1ccc(NC(=S)NCc2cccs2)cc1 (configuration not stated)	n	n	n	x
CC(C)NC(=O)Nc1ccc2c(c1)C(=O)N([C@@H](C)CO)C[C@@H](C)[C@@H](CN(C)Cc1ccc(C(F)(F)F)cc1)OCCCC[C@@H](C)O2	n	x	x	n
NS(=O)(=O)c1ccc(Nc2nc(-c3ccc(O)cc3)cs2)cc1	n	n	10	x
N#Cc1c(-c2ccccc2)c(-c2ccccc2)nn(CC(=O)NNC(=O)Nc2ccc(Cl)c(Cl)c2)c1=O	n	n	17	x
COc1ccc(O)c(/C=N/NC(=S)Nc2cccc(S(=O)(=O)N(C)C)c2)c1	n	n	18	x
O=C(Nc1ccc(O)cc1)c1ccc2c(c1)C(=O)N(Cc1ccco1)C2=O	x	n	n	16
CCOC(=O)N1CCN(S(=O)(=O)c2ccc(C(=O)NNc3nc4c(C)cccc4s3)cc2)CC1	n	n	17	n
COc1ccccc1/C=C1\SC(=S)N(CCC(=O)Nc2ccc(C(=O)O)c(O)c2)C1=O	x	n	n	n
